“And” between values parts separate entries of the source, which are not always exact repeats. Equal values may be shown once. About 79,000 compounds went through this panel and 15% of them were active in at least one assay; those are over-represented in the sample as a whole. The source made the active and inactive calls. Rule as the data show it: active = growth inhibition above about 70%; inactive = the rest.
Columns and labels:
[1] = NCI Yeast Anticancer Drug Screen. Data for the rad50 strain (AID 155);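 also: 0% = growth of vehicle-only cultures of the same strain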; details: S. cerevisiae rad50 strain growth inhibition; at 50.0 µM; stronger effect = higher value
In short: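 Genetically altered yeast (DNA repair pathway); compound treatment; growth inhibition vs vehicle ctrl.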

[2] = NCI Yeast Anticancer Drug Screen. Data for the mec2-1 strain (AID 157); details: S. cerevisiae mec2-1 strain, at 50.0 µM, stronger effect = higher value
In short: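 Growth inhibition is read against vehicle-treated controls after compound exposure of the mec2-1 yeast strain, which is defective in DNA damage repair or cell cycle control.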

[3] = NCI Yeast Anticancer Drug Screen. Data for the sgs1 mgt1 strain (AID 161);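 also: 0% = growth of cultures given vehicle only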; details: S. cerevisiae sgs1 mgt1 strain, at 50.0 µM, stronger effect = higher value
In short: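 This yeast growth screen uses a strain with defined DNA-repair lesions; compound-treated growth is compared with vehicle-treated growth.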

[4] = NCI Yeast Anticancer Drug Screen. Data for the cln2 rad14 strain (AID 165);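 also: 0% = growth equal to vehicle treated cultures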; details: S. cerevisiae cln2 rad14 strain, at 50.0 µM, stronger effect = higher value
In short: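 Growth inhibition, relative to vehicle-treated controls, is the read-out. The test organism is a yeast strain with defined genetic alterations, cln2 rad14.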

[5] = NCI Yeast Anticancer Drug Screen. Data for the bub3 strain (AID 167); details: S. cerevisiae bub3 mutant strain, at 50.0 µM, stronger effect = higher value
In short: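 Yeast carrying a defined mutation is treated with each compound, and growth is compared with that of vehicle-exposed cells to give inhibition.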

[6] = NCI Yeast Anticancer Drug Screen. Data for the mlh1 rad18 strain (AID 175); details: S. cerevisiae mlh1 rad18 strain growth inhibition; at 50.0 µM; stronger effect = higher value
In short: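 Cells of a genetically altered yeast strain, deficient in DNA damage repair, were treated with compound. Their growth was then compared with that of vehicle-treated cultures to give inhibition.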

Measured: growth inhibition

Nc1cc2ccc(S(=O)(=O)O)cc2cc1S(=O)(=O)O
inactive: [1] 44.5% and 10.7% | [2] 14.8% and 10.9% | [3] 17.6% and -1.75% | [4] -12.3% and -14.9% | [5] 8.8% and 11.2% | [6] 29.5% and 35.3%

CCc1ccc(N)cc1
inactive: [1] -16.4% and -3.75% | [2] -16.6% and 4.3% | [3] -23.4% and -4.25% | [4] -5.55% and -28.5% | [5] -16.5% and -11.1% | [6] -16.7% and 4.35%

CC(=O)NC1CCC(C(F)(F)F)CC1 (centres undefined)
inactive: [1] 9.9% and 2.15% | [2] 5.75% and -5.7% | [3] -9.5% and -4.95% | [4] -6.2% and -21.2% | [5] -1.75% and -2.55% | [6] 12.8% and 8.05%

OC(CBr)C(O)C(O)C(O)CBr (centres undefined)
inactive: [1] 13.9% and 16.8% | [2] 7.6% and -4.25% | [3] 4.15% and -11.3% | [4] 8.75% and -9.4% | [5] -10.8% and 0.2% | [6] -13% and -11.9%

CN(C)CC1CCCCC(CN(C)C)C1=O (centres undefined)
inactive: [1] -23.1% and -15.7% | [2] -5.8% and 2.95% | [3] -14.8% and -8.7% | [4] 4.4% and -52.7% | [5] -11.8% and 7.95% | [6] -13.6% and -8.7%

Oc1ccccc1-c1nc2ccccc2o1
inactive: [1] 4.85% and 8.3% | [2] -10.8% and -25.2% | [3] -13.8% and 7.15% | [4] -6.75% and 1.4% | [5] 1.05% and 24.3% | [6] 3.6% and 0.9%

COc1ccc(C(C)=O)cc1OC
inactive: [1] -0.95% and 6.35% | [2] -7.9% and -3.4% | [3] -1.4% and -3.3% | [4] 2.75% and -6.5% | [5] 3.25% and 2.6% | [6] -4.15% and 1.65%

COc1ccc2c(c1)CCC1C[C@@H]3C[C@]21C=CC3=O (some centres undefined)
inactive: [1] 11.8% and -3.5% | [2] -11.8% and -6.75% | [3] 0.75% and 14.9% | [4] 9.6% and 8.05% | [5] 24% and 19.4% | [6] 5.15% and 11.7%

O=C(c1ccco1)C(O)c1ccco1 (centres undefined)
inactive: [1] 18.4% and -8.55% | [2] -12.6% and -3.75% | [3] 1.55% and 11.1% | [4] 3.95% and -7.7% | [5] 15.7% and 1.55% | [6] -0.05% and -12.2%

CCOC(=O)C(N)CCSC (centres undefined)
inactive: [1] -22.8% and -14.2% | [2] -14.3% and -7.65% | [3] -13.8% and -1% | [4] -39.4% and -16.6% | [5] -13.3% and -8.95% | [6] -5.05% and -17.5%

c1ccc(Cc2nc3ccccc3[nH]2)cc1
inactive: [1] -13.5% and -2.5% | [2] -33.8% and -4.1% | [3] -10.4% and -18.9% | [4] -4.9% and 2.65% | [5] -28.8% and -13.8% | [6] 0.7% and -16.4%

Oc1ccc2ccccc2c1CNCc1c(O)ccc2ccccc12
inactive: [1] -1.45% and 2.85% | [2] -7.9% and -34.8% | [3] 6% and 1.7% | [4] -23.4% and -2.4% | [5] 26.5% and -20.8% | [6] -8.15% and -9.85%

CC(=O)Nc1ccccc1Cl
inactive: [1] 31.6% and 6% | [2] 6.7% and -9.05% | [3] 14.2% and -20.4% | [4] 24.9% and -20.1% | [5] 20.2% and -15.1% | [6] -11.4% and 21.4%

CN(C)CC1CCCC1=O (centres undefined)
inactive: [1] 7.15% and 1.25% | [2] -0.95% and -7.1% | [3] 5.8% and -22.7% | [4] 1.75% and 8.6% | [5] -0.75% and 8.25% | [6] 4.6% and 11.3%

— PubChem BioAssay (NCI)
